Reference: PubChem BioAssay (EPA / NIEHS)
Inconclusive results are not listed. Calls of active or inactive are those of the source. The calls were made as follows: active = hit-call score of the fitted dose curve at least 0.9, where 1 is the maximum; inconclusive = response in the unintended direction; inactive = score below 0.9.

Key:
[1] = target: human AKT serine/threonine Kinase 2 (AKT2), AKT2 (gene 208) (UniProt P31751); experiment: NVS_ENZ_hAKT2: NovaScreen (NVS) Enzymatic Assay for human AKT serine/threonine Kinase 2 (AKT2) (AID 2283141)
How it was run: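 Cell-free fluorescence/electrophoretic mobility shift readout of recombinant human AKT2 activity, 1 h after chemical dosing. Duplicate primary screen at 25 uM, then singleton concentration-response up to 50 uM; loss of signal versus DMSO baseline.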

[2] = target: human Aurora Kinase A - serine/threonine-protein Kinase 6 (AurA), AURKA (gene 6790) (UniProt O14965); experiment: NVS_ENZ_hAurA: NovaScreen (NVS) Enzymatic Assay for human Aurora Kinase A - serine/threonine-protein Kinase 6 (AurA) (AID 2283142)
How it was run: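 Recombinant human AurA activity read by fluorescence after mobility-shift separation of product from substrate; 1 hour incubation. Chemicals first run in duplicate at 25 uM, then concentration series to 50 uM if over threshold; fitted relative to DMSO.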

[3] = target: human AKT serine/threonine Kinase 1 (AKT1), AKT1 (gene 207) (UniProt P31749); experiment: NVS_ENZ_hAKT1: NovaScreen (NVS) Enzymatic Assay for human AKT serine/threonine Kinase 1 (AKT1) (AID 2283138)
How it was run: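 Compounds were first tested in duplicate at 25 uM, and those passing a threshold such as 30% inhibition were run in concentration-response to a maximum of 50 uM. Enzyme activity was measured after 1 h by fluorescence following substrate/product mobility-shift separation.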

[4] = system: rat CYP3A1, gene 25642; experiment: NVS_ADME_rCYP3A1: NovaScreen (NVS) CYP450-related Enzyme Activity (ADME) Assay for rat CYP3A1 (AID 2283126)
How it was run: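 Compounds went first at 10 uM duplicate, then to series with 20 uM maximum. Fluorescence from substrate turnover by the recombinant enzyme was measured 0.5 h post-dosing, inhibition scored against acetonitrile vehicle.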

[5] = target: human Acetylcholinesterase (AChE), ACHE (gene 43) (UniProt P22303); experiment: NVS_ENZ_hAChE: NovaScreen (NVS) Enzymatic Assay for human Acetylcholinesterase (AChE) (AID 2283129)
How it was run: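 Actives from a duplicate single-point screen (25 uM) were followed up in concentration series. Enzyme activity read by absorbance (colorimetric) 0.33 hour after dosing, cell-free, normalized to DMSO, with loss of signal scored.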

[6] = target: Caspase-1 (Homo sapiens) (UniProt P29466); experiment: NVS_ENZ_hCASP1: NovaScreen (NVS) Enzymatic Assay for human Caspase 1 (CASP1) (AID 2283132)
How it was run: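 Compounds were first tested in duplicate at 25 uM, with follow-up concentration series up to 50 uM. The bacterially expressed enzyme was read by fluorescence at 1 h post-dosing. Signal loss versus DMSO baseline indicates reduced enzyme activity.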

[7] = target: human Caspase 5 (CASP5), CASP5 (gene 838) (UniProt P51878); experiment: NVS_ENZ_hCASP5: NovaScreen (NVS) Enzymatic Assay for human Caspase 5 (CASP5) (AID 2283137)
How it was run: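 Chemicals were first tested in duplicate at 25 uM against recombinant caspase 5 from E. coli. Activity was read by fluorescence intensity 2 hours after dosing. Those passing a preset inhibition threshold were retested in singleton concentration-response up to 50 uM.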

[8] = target: human Beta-secretase (BACE), BACE1 (gene 23621) (UniProt P56817); experiment: NVS_ENZ_hBACE: NovaScreen (NVS) Enzymatic Assay for human Beta-secretase (BACE) (AID 2283140);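 also: hits are inhibitors that reduce fluorescent substrate signal versus DMSO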
How it was run: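 Fluorescence intensity read-out of protease activity defines this endpoint; signal loss relative to DMSO baseline marks inhibition. Recombinant enzyme from SF9 cells, cell-free format, 1 h exposure. Single-concentration duplicate screen (25 uM) precedes concentration-series follow-up.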

[9] = target: rat CYP2D2, Cyp2d26 (gene 25053) (UniProt P10634); experiment: NVS_ADME_rCYP2D2: NovaScreen (NVS) CYP450-related Enzyme Activity (ADME) Assay for rat CYP2D2 (AID 2283124)
How it was run: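 Single-concentration duplicate testing at 10 uM, followed by concentration-response (top 20 uM) for chemicals passing threshold. Enzyme activity of the recombinant rat isoform measured by fluorescence after 0.75 h, acetonitrile as baseline.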

[10] = target: human Caspase 8 (CASP8), CASP8 (gene 841) (UniProt Q14790); experiment: NVS_ENZ_hCASP8: NovaScreen (NVS) Enzymatic Assay for human Caspase 8 (CASP8) (AID 2283146)
How it was run: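 The primary screen tested compounds in duplicate at a single 25 uM concentration, with actives followed up in concentration series. Activity of recombinant (E. coli) protease was measured by fluorescence 1 h post-dose, as signal loss against DMSO.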

[11] = target: human Caspase 10 (CASP10), CASP10 (gene 843) (UniProt Q92851); experiment: NVS_ENZ_hCASP10: NovaScreen (NVS) Enzymatic Assay for human Caspase 10 (CASP10) (AID 2283133)
How it was run: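 Fluorescence-intensity enzyme read-out of E. coli-expressed CASP10 activity, 1 h after compound. Single-point duplicates at 25 uM preceded concentration-response testing (top 50 uM) of hits; inhibition expressed as signal loss versus DMSO.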

[12] = target: human Casein Kinase 2- alpha 2 beta 2 (CK2a2b2), CSNK2A1 (gene 1457) (UniProt P68400); experiment: NVS_ENZ_hCK2a2b2: NovaScreen (NVS) Enzymatic Assay for human Casein Kinase 2- alpha 2 beta 2 (CK2a2b2) (AID 2283147)
How it was run: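 Compounds were first screened in duplicate at 25 uM, and those passing the threshold were re-tested in concentration series up to a 50 uM maximum. Kinase activity of recombinant human CK2 α2β2 was measured 1 h after dosing by fluorescent substrate/product mobility-shift separation.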

[13] = target: human Caspase 2 (CASP2), CASP2 (gene 835) (UniProt P42575); experiment: NVS_ENZ_hCASP2: NovaScreen (NVS) Enzymatic Assay for human Caspase 2 (CASP2) (AID 2283135)
How it was run: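 Single-point duplicate testing at 25 uM preceded concentration series topping at 50 uM. Activity of the recombinant E. coli-derived protease was followed by fluorescent substrate cleavage 1 h post-dosing, relative to DMSO.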

human AKT serine/threonine Kinase 2 (AKT2), AKT2 (gene 208), sequence (P31751 whole entry, looked up): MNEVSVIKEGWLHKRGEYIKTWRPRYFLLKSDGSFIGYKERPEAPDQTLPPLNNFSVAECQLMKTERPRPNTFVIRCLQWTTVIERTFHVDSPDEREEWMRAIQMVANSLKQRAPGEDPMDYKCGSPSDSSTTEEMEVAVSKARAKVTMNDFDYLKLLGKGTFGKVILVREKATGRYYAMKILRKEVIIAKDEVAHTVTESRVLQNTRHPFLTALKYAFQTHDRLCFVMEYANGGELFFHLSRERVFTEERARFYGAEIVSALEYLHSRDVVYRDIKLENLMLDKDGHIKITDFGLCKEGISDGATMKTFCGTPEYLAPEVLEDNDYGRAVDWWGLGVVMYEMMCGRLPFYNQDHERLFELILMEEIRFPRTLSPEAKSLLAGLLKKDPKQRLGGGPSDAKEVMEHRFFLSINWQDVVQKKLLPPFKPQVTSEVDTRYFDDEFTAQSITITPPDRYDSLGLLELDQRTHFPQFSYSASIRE
human AKT serine/threonine Kinase 1 (AKT1), AKT1 (gene 207), sequence (P31749 whole entry, looked up): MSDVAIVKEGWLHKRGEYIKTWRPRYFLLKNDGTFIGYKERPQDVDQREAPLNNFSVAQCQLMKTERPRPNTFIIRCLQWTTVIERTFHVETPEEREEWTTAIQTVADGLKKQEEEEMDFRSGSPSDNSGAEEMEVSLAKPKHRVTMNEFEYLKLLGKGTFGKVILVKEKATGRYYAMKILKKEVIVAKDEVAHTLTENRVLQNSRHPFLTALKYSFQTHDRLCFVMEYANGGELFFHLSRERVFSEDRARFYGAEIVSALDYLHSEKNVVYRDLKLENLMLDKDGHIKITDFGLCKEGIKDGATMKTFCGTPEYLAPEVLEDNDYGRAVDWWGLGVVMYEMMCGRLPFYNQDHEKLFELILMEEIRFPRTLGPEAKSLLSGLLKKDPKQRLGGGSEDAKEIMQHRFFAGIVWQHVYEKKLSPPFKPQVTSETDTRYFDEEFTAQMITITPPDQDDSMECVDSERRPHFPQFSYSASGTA
human Acetylcholinesterase (AChE), ACHE (gene 43), sequence (P22303 whole entry, looked up): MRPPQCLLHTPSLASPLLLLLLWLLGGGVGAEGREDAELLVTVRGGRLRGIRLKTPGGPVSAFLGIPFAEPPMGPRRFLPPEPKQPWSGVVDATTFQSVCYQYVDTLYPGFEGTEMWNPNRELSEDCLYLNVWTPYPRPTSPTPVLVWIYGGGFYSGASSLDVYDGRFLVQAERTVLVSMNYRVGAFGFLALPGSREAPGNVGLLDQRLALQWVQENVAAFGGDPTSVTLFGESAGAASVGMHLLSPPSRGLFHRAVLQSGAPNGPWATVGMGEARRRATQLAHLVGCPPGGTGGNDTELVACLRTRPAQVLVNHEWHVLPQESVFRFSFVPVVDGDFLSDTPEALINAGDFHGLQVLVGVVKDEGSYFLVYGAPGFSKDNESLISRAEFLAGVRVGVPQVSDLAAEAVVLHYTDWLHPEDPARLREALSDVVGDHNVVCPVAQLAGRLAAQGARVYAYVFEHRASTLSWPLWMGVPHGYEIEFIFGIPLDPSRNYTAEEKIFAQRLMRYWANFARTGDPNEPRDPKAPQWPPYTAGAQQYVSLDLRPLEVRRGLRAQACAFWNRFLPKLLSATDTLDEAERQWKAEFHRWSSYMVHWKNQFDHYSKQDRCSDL
human Caspase 2 (CASP2), CASP2 (gene 835), sequence (P42575 whole entry, looked up): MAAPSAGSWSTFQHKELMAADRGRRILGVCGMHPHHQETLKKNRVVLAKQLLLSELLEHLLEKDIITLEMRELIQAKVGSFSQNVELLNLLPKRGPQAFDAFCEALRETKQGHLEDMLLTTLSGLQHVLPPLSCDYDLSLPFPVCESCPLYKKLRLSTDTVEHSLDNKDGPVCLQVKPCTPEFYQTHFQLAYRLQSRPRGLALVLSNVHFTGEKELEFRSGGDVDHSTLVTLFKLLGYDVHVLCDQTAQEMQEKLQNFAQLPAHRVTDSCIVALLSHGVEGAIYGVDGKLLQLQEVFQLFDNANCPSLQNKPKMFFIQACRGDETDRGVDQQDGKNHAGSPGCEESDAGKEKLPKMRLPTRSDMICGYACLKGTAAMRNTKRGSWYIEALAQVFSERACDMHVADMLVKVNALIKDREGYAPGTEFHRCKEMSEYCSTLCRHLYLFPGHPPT
human Caspase 5 (CASP5), CASP5 (gene 838), sequence (P51878 whole entry, looked up): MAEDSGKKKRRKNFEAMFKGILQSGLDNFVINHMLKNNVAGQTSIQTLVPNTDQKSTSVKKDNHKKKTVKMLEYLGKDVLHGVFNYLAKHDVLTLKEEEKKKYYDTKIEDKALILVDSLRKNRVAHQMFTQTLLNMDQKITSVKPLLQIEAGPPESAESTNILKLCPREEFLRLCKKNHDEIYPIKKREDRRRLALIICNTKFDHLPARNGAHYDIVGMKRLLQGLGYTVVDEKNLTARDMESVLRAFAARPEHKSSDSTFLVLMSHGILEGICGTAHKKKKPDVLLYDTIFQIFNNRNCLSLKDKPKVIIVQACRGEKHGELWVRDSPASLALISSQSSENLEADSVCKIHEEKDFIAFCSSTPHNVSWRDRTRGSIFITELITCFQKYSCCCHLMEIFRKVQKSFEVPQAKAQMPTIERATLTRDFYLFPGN
human Beta-secretase (BACE), BACE1 (gene 23621), sequence (P56817 whole entry, looked up): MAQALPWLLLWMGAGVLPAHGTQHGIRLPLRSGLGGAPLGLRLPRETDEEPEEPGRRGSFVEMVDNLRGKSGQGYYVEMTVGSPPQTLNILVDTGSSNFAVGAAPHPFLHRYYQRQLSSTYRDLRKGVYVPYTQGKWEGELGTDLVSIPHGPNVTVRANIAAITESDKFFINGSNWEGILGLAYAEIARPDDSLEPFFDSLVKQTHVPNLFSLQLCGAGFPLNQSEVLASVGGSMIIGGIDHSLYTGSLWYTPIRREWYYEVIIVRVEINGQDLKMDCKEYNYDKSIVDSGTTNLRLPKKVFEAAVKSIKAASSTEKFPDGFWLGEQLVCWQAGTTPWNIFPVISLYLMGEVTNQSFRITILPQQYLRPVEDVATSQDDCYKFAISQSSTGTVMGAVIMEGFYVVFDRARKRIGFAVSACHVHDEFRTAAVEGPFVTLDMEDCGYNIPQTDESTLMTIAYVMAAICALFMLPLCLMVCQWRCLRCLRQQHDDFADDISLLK
rat CYP2D2, Cyp2d26 (gene 25053), sequence (P10634 whole entry, looked up, canonical isoform): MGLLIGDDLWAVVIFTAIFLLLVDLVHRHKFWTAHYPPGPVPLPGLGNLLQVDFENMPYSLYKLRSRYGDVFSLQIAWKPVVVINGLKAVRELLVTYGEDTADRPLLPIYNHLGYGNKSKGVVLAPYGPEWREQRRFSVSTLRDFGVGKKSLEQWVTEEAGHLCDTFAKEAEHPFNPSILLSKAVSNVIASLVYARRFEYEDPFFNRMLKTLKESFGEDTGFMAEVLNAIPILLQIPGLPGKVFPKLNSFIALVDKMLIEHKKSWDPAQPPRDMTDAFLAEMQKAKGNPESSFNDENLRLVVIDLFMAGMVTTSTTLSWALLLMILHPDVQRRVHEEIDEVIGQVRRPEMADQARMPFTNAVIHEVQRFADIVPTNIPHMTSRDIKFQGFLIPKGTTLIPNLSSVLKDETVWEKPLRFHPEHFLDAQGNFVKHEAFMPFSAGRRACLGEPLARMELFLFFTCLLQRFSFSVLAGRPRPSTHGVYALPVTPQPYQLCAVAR
human Casein Kinase 2- alpha 2 beta 2 (CK2a2b2), CSNK2A1 (gene 1457), sequence (P68400 whole entry, looked up): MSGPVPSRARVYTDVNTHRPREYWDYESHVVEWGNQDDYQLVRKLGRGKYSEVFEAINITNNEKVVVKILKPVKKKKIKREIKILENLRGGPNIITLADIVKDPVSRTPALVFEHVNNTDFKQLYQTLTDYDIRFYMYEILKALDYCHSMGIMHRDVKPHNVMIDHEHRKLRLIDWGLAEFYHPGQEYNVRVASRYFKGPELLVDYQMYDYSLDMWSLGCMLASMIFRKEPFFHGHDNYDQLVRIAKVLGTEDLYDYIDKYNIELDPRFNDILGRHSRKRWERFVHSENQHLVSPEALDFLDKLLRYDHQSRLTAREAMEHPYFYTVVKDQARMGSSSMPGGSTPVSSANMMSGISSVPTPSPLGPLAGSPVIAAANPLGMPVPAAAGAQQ
human Caspase 8 (CASP8), CASP8 (gene 841), sequence (Q14790 whole entry, looked up): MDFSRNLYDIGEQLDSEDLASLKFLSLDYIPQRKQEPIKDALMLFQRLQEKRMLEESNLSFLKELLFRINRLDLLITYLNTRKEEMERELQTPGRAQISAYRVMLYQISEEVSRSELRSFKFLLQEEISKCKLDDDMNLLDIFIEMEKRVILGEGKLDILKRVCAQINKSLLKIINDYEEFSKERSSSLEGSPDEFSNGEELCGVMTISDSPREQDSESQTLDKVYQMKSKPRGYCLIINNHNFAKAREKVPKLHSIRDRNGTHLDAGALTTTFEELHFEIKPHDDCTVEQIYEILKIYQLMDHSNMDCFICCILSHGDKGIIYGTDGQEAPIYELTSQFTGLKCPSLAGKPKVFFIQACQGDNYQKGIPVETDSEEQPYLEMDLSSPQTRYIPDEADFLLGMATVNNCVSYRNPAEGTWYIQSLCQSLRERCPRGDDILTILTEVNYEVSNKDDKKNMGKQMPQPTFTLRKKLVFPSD
human Caspase 10 (CASP10), CASP10 (gene 843), sequence (Q92851 whole entry, looked up): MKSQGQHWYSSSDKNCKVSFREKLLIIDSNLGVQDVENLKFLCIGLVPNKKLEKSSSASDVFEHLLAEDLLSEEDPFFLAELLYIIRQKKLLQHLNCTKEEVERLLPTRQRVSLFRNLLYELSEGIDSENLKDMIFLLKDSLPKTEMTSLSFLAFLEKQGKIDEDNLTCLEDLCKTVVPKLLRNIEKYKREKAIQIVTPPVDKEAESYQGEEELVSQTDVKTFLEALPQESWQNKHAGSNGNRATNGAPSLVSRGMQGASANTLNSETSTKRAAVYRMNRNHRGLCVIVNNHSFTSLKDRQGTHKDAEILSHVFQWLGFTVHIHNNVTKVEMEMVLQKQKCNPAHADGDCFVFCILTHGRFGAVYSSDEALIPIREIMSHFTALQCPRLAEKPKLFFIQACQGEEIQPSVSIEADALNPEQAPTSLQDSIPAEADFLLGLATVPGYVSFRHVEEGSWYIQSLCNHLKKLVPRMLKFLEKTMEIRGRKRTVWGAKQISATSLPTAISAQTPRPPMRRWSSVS

## CCCC(=NOCC)C1=C(O)CC(CC(C)SCC)CC1=O (stereo unspecified)
[1]
  outcome: inactive
[2]
  outcome: inactive

## CCOc1nc(F)cc2nc(S(=O)(=O)Nc3c(Cl)cccc3Cl)nn12
[3]
  outcome: inactive

## COC(=O)NC(=S)Nc1ccccc1NC(=S)NC(=O)OC
[4]
  AC50: 7.66 µM (active)

## N#CN=C1SCCN1Cc1ccc(Cl)nc1
[5]
  AC50: 19.6 µM (active)

## O=c1n(Cl)c(=O)n(Cl)c(=O)n1Cl
[6]
  outcome: inactive
[7]
  outcome: inactive
[3]
  outcome: inactive
[1]
  outcome: inactive

## CNC(=O)Oc1cccc2ccccc12
[5]
  AC50: 25 µM (active)

## CC1(C)C(C=C(Cl)Cl)C1C(=O)OC(C#N)c1cccc(Oc2ccccc2)c1 (stereo unspecified)
[8]
  outcome: inactive

## CC1(C)CCC(=Cc2ccc(Cl)cc2)C1(O)Cn1cncn1 (stereo unspecified)
[9]
  outcome: inactive
[4]
  AC50: 0.0126 µM (active)

## CCSC(=O)N1CCCCCC1
[10]
  outcome: inactive

## CC1(C)C(C(=O)OC(C#N)c2cccc(Oc3ccccc3)c2)C1(C)C (stereo unspecified)
[8]
  AC50: 2.8 µM (active)

## Nc1c(Cl)c(Cl)nc(C(=O)O)c1Cl
[11]
  AC50: 10.5 µM (active)
[7]
  outcome: inactive
[3]
  outcome: inactive
[1]
  outcome: inactive

## CC1(C)CON(Cc2ccccc2Cl)C1=O
[5]
  outcome: inactive

## COCC(=O)N(c1c(C)cccc1C)C(C)C(=O)OC (stereo unspecified)
[4]
  AC50: 4.46 µM (active)

## Clc1nc(Cl)nc(Nc2ccccc2Cl)n1
[4]
  outcome: inactive
[12]
  AC50: 15.8 µM (active)

## Cc1ccc(N=CN(C)C=Nc2ccc(C)cc2C)c(C)c1
[4]
  AC50: 4.8 µM (active)

## CCNC(=O)NC(=O)C(C#N)=NOC
[9]
  outcome: inactive
[5]
  outcome: inactive
[13]
  outcome: inactive

## CC(C)N1C(=O)N(c2ccccc2)CSC1=NC(C)(C)C
[4]
  AC50: 5.84 µM (active)
[13]
  outcome: inactive

## CS(=O)(=O)c1ccc(C(=O)C2C(=O)CCCC2=O)c([N+](=O)[O-])c1
[12]
  AC50: 8.29 µM (active)

## CCOC(=O)C(C)OC(=O)c1cc(Oc2ccc(C(F)(F)F)cc2Cl)ccc1[N+](=O)[O-] (stereo unspecified)
[10]
  outcome: inactive
